# Source: PubChem BioAssay
# A selection: hits, their analogues and other compounds. The true share with any hit is near 7.9%.
# MCF10A rerep: induces DNA re-replication in MCF 10a normal breast cells; Potency, µM (top dose mostly 46.1 µM), for inactives: at the highest dose activity, positive = re-replication, actives largely listed as activators; MCF 10A DNA re-replication, Hoechst nuclear intensity, 48 h; 350,000 compounds, 2.9% hits; AID 624296; further: % of control where 0% means no effect; nearly all actives have a fitted effect of over 50% in size
# KB-V1 MDR tox: KB-V1 MDR subline cytotoxicity | KB-V1 MDR cells viability, CellTiter-Glo, 72 h | Potency, µM (doses to about 46.1 µM), hits mostly cytotoxic | 400,000 compounds, 3.4% hits; further: on the % scale 0 is the no-effect control and ±100 the full control effect; nearly all actives have a fitted effect of over 60% in size
#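 KB-V1 cells (P-gp-expressing MDR subline of KB-3-1) in phenol-red-free DMEM with 10% FBS were exposed to library compounds over a concentration series for 72 h at 37 degrees C. Viability read by CellTiter-Glo luminescence; concentration-effect curves fitted after normalization.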
# HT1080 IDH1KD tx: kills HT-1080 cells with IDH1 knockdown; 360,000 compounds, 2% hits; HT-1080 IDH1 knockdown viability, ATP luminescence, 48 h; Potency, µM (top dose mostly 46.1 µM), inactives show at the top dose activity, negative = toxicity, actives largely listed as cytotoxic;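 further: 0% = DMSO wells and -100% = cell-free medium wells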
#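 Viability of IDH1-knockdown HT-1080 fibrosarcoma cells was assessed by CellTiter-Glo after 48 h at 37 °C with titrated compound; concentration-effect curves were classified by fit quality and response size.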
# SW480 rereplic: DNA re-replication induction in SW480 cells | 340,000 compounds, 1.8% hits | Potency, µM (titrated, usually from 46.1 µM), for inactives: top-dose re-replication activation, actives largely listed as activators | SW480 DNA re-replication, Hoechst DNA content imaging, 48 h; further: % of control where 0% means no effect; nearly all actives have a fitted effect of over 55% in size
#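 Treated cells incubate 48 hr (37 C, 5% CO2), are stained 40 min with Hoechst, and nuclear fluorescence is enumerated; a rise in nuclei with high DNA signal marks re-replication.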
# HT1080-NT tox: kills 2HG-producing HT-1080-NT fibrosarcoma cells | Potency, µM (highest dose often 46.1 µM), for the others: top-dose activity, negative = less viability, most hits filed as cytotoxic | HT-1080-NT fibrosarcoma viability, CellTiter-Glo ATP luminescence, 48 h | 360,000 compounds, 1.6% hits;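 further: NT is the 2HG producing partner of a matched IDH1 knockdown line; 0% = DMSO-treated cells and -100% = media-only wells without cells; nearly all actives have a fitted effect of over 55% in size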
#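 Luminescent CellTiter-Glo readout after 48 hours of compound exposure at 37 degrees C defined viability of HT-1080-NT cells. Activity was normalized to DMSO wells and cell-free media wells; concentration-response curves were fitted and assigned curve classes.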
# KB-3-1 tox: KB-3-1 parental cell cytotoxicity | KB-3-1 viability, CellTiter-Glo ATP luminescence, 72 h | Potency, µM (titrated, usually from 46.1 µM), usual class: cytotoxic | 400,000 compounds, 1.4% hits | AID 1347075; further: on the % scale 0 is the no-effect control and ±100 the full control effect; nearly all actives have a fitted effect of over 60% in size
#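 Screening of KB-3-1 cells (DMEM, 10% FBS, phenol-red free) ran from lowest to highest compound concentration; after 72 h at 37 °C viability was read luminescently and curves fitted.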
# Starred values were filed as active, the others as inactive; i = inactive; u = inconclusive; x = not tested or not shown. The call rests on the fitted dose curve; in most records, active means well fitted curve in the direction sought with a large enough effect; inconclusive means small, poorly fitted or top-dose-only effect, or another doubt; inactive means no such curve, though single readings can be large; an effect the other way counts as inactive or inconclusive. Potency means the concentration at half of the fitted maximal effect.
SMILES,MCF10A rerep,KB-V1 MDR tox,HT1080 IDH1KD tx,SW480 rereplic,HT1080-NT tox,KB-3-1 tox
CCCCN(C)Cc1c(O)ccc2c(-c3ccccc3)cc(=O)oc12,-1.7%,10.3µM*,-21.0%,-16.8%,-14.1%,u
COc1ccc(CN2CC[C@H]3C=CC[C@@H](C(=O)NCc4cccnc4)[C@H]3C2=O)cc1OC,x,i,x,x,x,i
Nc1ncnc(Sc2ncccn2)c1[N+](=O)[O-],u,u,16.4µM*,u,-14.1%,3.66µM*
O=C(CCl)Nc1ccc(S(=O)(=O)Nc2nccs2)cc1,u,u,13µM*,u,u,u
O=C(Nc1nc2ccccc2s1)c1cc2c(s1)-c1ccccc1OC2,u,i,11.1%,6.51µM*,4.6%,i
O=C(CCC1N=C2c3ccccc3N=C(SCc3cccc(Cl)c3)N2C1=O)NCc1cccs1 (stereo not given),x,i,x,x,x,i
c1coc(CNc2nc(NCc3ccco3)c3ccccc3n2)c1,x,i,x,x,x,i
O=C(CN(C(=O)c1ccccc1Cl)C1CCCCC1)Nc1ccc(Cl)c([N+](=O)[O-])c1,12.4%,i,u,u,-27.2%,i
C=C(C)CNC(=S)N/N=C(\C)c1ccc(OC)cc1,7.9%,16.4µM*,2.1%,17.7%,9.0%,u
C=CCN(c1ccccc1)S(=O)(=O)c1cccc(C(=O)Nc2cc(C)ccn2)c1,19.1%,u,u,u,-21.4%,u
COC(=O)c1sccc1NC(=O)c1c(F)c(F)c(F)c(F)c1F,u,i,u,-30.5%,18.4µM*,i
O=C(C[n+]1csc2ccccc21)c1ccccc1,x,i,x,x,x,i
CCN(CC)c1ccc2c(c1)oc(=O)c1c(Cl)cc(=O)oc12,u,u,2.59µM*,9.2µM*,u,u
CCOc1ccccc1N(C)C(=O)c1sc2nc3n(c(=O)c2c1C)CCCC3,x,i,x,x,x,i
COc1ccc(NC(=O)CCc2ccccc2)cc1S(=O)(=O)N1CCOCC1,6.0%,i,11.5%,-8.5%,10.0%,i
O=C(NCc1cccc(Cl)c1)NCc1noc2ccccc12,x,i,x,x,x,i
Cc1ccc(OCc2nnc(SCC(=O)N3c4ccccc4Sc4ccc(Cl)cc43)o2)cc1,-1.8%,8.2µM*,-2.0%,-54.8%,8.4%,i
C/C(=N\Nc1nc2ccccc2s1)c1ccc(Br)s1,u,u,u,-6.1%,u,i
COCCNC(=O)C1CCN(Cc2cccc(OCc3ccccc3)c2)CC1,u,i,-3.9%,u,2.0%,i
Cc1ccccc1Cn1c2ccccc2c2cnn(CC(=O)NCCCc3ccccc3)c(=O)c21,x,i,x,x,x,i
COc1ccc(NC(=O)CCOc2ccc(C)cc2)cc1S(=O)(=O)N1CCOCC1,0.8%,18.4µM*,-12.6%,-8.8%,1.3%,i
